Measurements taken from ChEMBL document CHEMBL4513141, “CO-ADD screening of NIH (USA) - Clinical Collection” (2021).
Results with a measured potency or affinity are listed apart.

Tests used:
[1] = tested on: Klebsiella pneumoniae; conditions: Concentration 20 uM; ASSAY_TEST Inhibition of Bacterial Growth; detection method Absorption (OD600); MEDIA CAMHB; plate type 384well; NBS; CORNING #3640; time 18 hr
[2] = tested on: Candida albicans; conditions: 20 µM
[3] = tested on: Cryptococcus neoformans; conditions: Concentration 20 uM; ASSAY_TEST Inhibition of Fungal Growth; detection method Resazurin; Absorption (OD600-OD570); plate type 384well; NBS; CORNING #3640

SMILES | Inhibition [1] [%] | Inhibition [2] [%] | Inhibition [3] [%]
CC(=O)Nc1ccc(CC(=O)O)cc1 [ACTARIT] | 4.76 | -0.65 | 4.09
CC(=O)O.NCc1ccc(S(N)(=O)=O)cc1 [MAFENIDE ACETATE] | 13.84 | 0.67 | -7.57
C[C@@H]1CN(CCCn2c3ccccc3c3ccccc32)C[C@H](C)N1.Cl.O | -0.67 | 0.45 | 2.04
CN1CCN(CCCN2c3ccccc3Sc3ccc(C(F)(F)F)cc32)CC1.Cl.Cl [TRIFLUOPERAZINE HYDROCHLORIDE] | 10.06 | 2.94 | -7.04
CC(=O)OCC(=O)[C@@]1(O)CC[C@H]2[C@@H]3C[C@H](C)C4=CC(=O)C=C[C@]4(C)[C@H]3[C@@H](O)C[C@@]21C [METHYLPREDNISOLONE ACETATE] | 10.69 | -0.69 | -0.41
Cc1nc2ccccn2c(=O)c1CCN1CCC(C(=O)c2ccc(F)cc2)CC1 [PIRENPERONE] | 8.87 | 3.8 | -7.79
CNCC[C@H](Oc1cccc2ccccc12)c1cccs1.Cl [DULOXETINE HYDROCHLORIDE] | 5.49 | 3.07 | -2.99
CC1(C)O[C@@H]2C[C@H]3[C@@H]4C[C@H](F)C5=CC(=O)C=C[C@]5(C)[C@@]4(F)[C@@H](O)C[C@]3(C)[C@]2(C(=O)CO)O1 [FLUOCINOLONE ACETONIDE] | -0.92 | 5.45 | 6.47
CC(Cc1ccc(O)c(O)c1)(NN)C(=O)O.O (centres undefined) | 11.66 | 2.35 | -6.03
CC(C)NCC(O)COc1ccc(CC(N)=O)cc1 (centres undefined) [ATENOLOL] | 8.57 | 3.26 | 1.62
CC(C)c1nc(CN(C)C(=O)N[C@H](C(=O)N[C@@H](Cc2ccccc2)C[C@H](O)[C@H](Cc2ccccc2)NC(=O)OCc2cncs2)C(C)C)cs1 [RITONAVIR] | 14.84 | 1.82 | -5.87
CN(C/C=C/C#CC(C)(C)C)Cc1cccc2ccccc12.Cl [TERBINAFINE HYDROCHLORIDE] | 11.69 | 32.9 | 35.41
NS(=O)(=O)Cc1noc2ccccc12 [ZONISAMIDE] | 12.91 | 3.7 | -5.53
CN(C)CCOC(C)(c1ccccc1)c1ccccn1.O=C(O)CCC(=O)O (centres undefined) [DOXYLAMINE SUCCINATE] | 9.97 | 0.07 | -8.18
CCCNC(C)C(=O)Nc1ccccc1C.Cl (centres undefined) [PRILOCAINE HYDROCHLORIDE] | 10.6 | 2.91 | -8.37
Cc1cn([C@H]2C=C[C@@H](CO)O2)c(=O)[nH]c1=O [STAVUDINE] | 14.08 | 2.99 | 0.51
CCc1c(C)[nH]c2c1C(=O)C(CN1CCOCC1)CC2.Cl (centres undefined) [MOLINDONE HYDROCHLORIDE] | -0.12 | 3.99 | 6.64
C[C@]12CCC(=O)C=C1CC[C@@H]1[C@@H]2C(=O)C[C@@]2(C)[C@H]1CC[C@]2(O)C(=O)CO [CORTISONE] | 16.58 | 4.46 | 0.81
NNC(=O)c1ccncc1 [ISONIAZID] | 6.54 | 3.95 | -3.6
CC(=O)O[C@@]12CO[C@@H]1C[C@H](O)[C@@]1(C)C(=O)[C@H](O)C3=C(C)[C@@H](OC(=O)[C@H](O)[C@@H](NC(=O)OC(C)(C)C)c4ccccc4)C[C@](O)([C@@H](OC(=O)c4ccccc4)[C@H]21)C3(C)C | 11.64 | 1.38 | -6.01

SMILES | Inhibition [1] [%] | Inhibition [2] [%] | Inhibition [3] [%]
COc1ccccc1OCCNCC(O)COc1cccc2[nH]c3ccccc3c12 (centres undefined) [CARVEDILOL] | 14.17 | 1.69 | 1.85
Oc1ncc(F)cn1 | 12.75 | 0.46 | -8.59
CC(=O)O.CNC(=N)NCCC[C@H](N)C(=O)O [TILARGININE ACETATE] | -3.72 | 2.96 | -3.5
COC(=O)C1=C(C)NC(C)=C(C(=O)O[C@@H]2CCCN(Cc3ccccc3)C2)[C@@H]1c1cccc([N+](=O)[O-])c1.Cl | -2.17 | 3.91 | -18.39
CC(C)NCC(O)COc1ccc(CCOCC2CC2)cc1.Cl (centres undefined) [BETAXOLOL HYDROCHLORIDE] | 15.59 | 2.88 | -9.53
NCC(=O)CCC(=O)O [AMINOLEVULINIC ACID] | 13.51 | 0.21 | -6.69
Cn1cnc([N+](=O)[O-])c1Sc1ncnc2[nH]cnc12 [AZATHIOPRINE] | 13.95 | 4.62 | -6.38
CCOC(=O)c1ccc(OC(=O)CCCCCN=C(N)N)cc1.CS(=O)(=O)O | 15.95 | 3.2 | -7.27
N=c1cc(N2CCCCC2)nc(N)n1O | 8.77 | 2.93 | -7.74
Cl.OC(CCN1CCCC1)(c1ccccc1)C1CCCCC1 (centres undefined) [PROCYCLIDINE HYDROCHLORIDE] | 8.43 | 4.68 | -10.03
Cl.O=C1CN2Cc3c(ccc(Cl)c3Cl)N=C2N1 [ANAGRELIDE HYDROCHLORIDE] | 18.04 | 3.23 | -6.07
CN(C)CCC[C@@]1(c2ccc(F)cc2)OCc2cc(C#N)ccc21.O=C(O)C(=O)O [ESCITALOPRAM OXALATE] | 13.63 | 3.94 | -10.38
Cc1ncc([N+](=O)[O-])n1CC(C)O (centres undefined) [SECNIDAZOLE] | 8.29 | 1.89 | 0.36
C#C[C@]1(O)CC[C@H]2[C@@H]3CCc4cc(OC)ccc4[C@H]3CC[C@@]21C [MESTRANOL] | 4.28 | 4.15 | -7.53
O=C1N=C([O-])NC1(c1ccccc1)c1ccccc1.[Na+] [PHENYTOIN SODIUM] | 7.94 | 2.49 | 1.23
C#C[C@]1(O)CC[C@H]2[C@@H]3CCC4=Cc5oncc5C[C@]4(C)[C@H]3CC[C@@]21C [DANAZOL] | 2.6 | 6.36 | 0.96
Cl.O.OC[C@H]1O[C@@H](n2cnc3c(N[C@H]4CCC[C@@H]4O)ncnc32)[C@@H](O)C1O (some centres undefined) | 8.61 | 3.02 | -2.1
O=S(=O)([O-])CCS.[Na+] [MESNA] | 6.51 | 4.45 | 1.48
CC(=O)OCC(=O)[C@@]1(O)CC[C@H]2[C@@H]3CCC4=CC(=O)CC[C@]4(C)[C@H]3C(=O)C[C@@]21C [CORTISONE ACETATE] | 12.5 | 1.99 | -0.31
CCCN[C@H]1CCc2nc(N)sc2C1 [PRAMIPEXOLE] | 5.86 | 5.21 | -0.71

SMILES | Inhibition [1] [%] | Inhibition [2] [%] | Inhibition [3] [%]
CN(C)CCOC(c1ccc(Cl)cc1)c1ccccn1.O=C(O)/C=C\C(=O)O (centres undefined) [CARBINOXAMINE MALEATE] | 12.89 | 0.99 | 0.28
CNNCc1ccc(C(=O)NC(C)C)cc1.Cl [PROCARBAZINE HYDROCHLORIDE] | 8 | 2.55 | -6.46
CC(CCCCC(=O)Nc1ccc(C(F)(F)F)cc1)NCCc1c[nH]cn1.O=C(O)/C=C\C(=O)O.O=C(O)/C=C\C(=O)O (centres undefined) | 6.44 | 2.76 | -4.87
COc1cc2nc(N3CCN(C(=O)C4CCCO4)CC3)nc(N)c2cc1OC (centres undefined) [TERAZOSIN] | 3.6 | 3.05 | 0.02
CC(=O)NCCCCCCNC(C)=O [HEXAMETHYLENEBISACETAMIDE] | 1.97 | 0.48 | -6.53
Cc1cc2c(s1)Nc1ccccc1N=C2N1CCN(C)CC1 [OLANZAPINE] | 5.81 | -0.3 | -5.37
CC1(C)C[C@@H]1C(=O)N/C(=C\CCCCSC[C@H](N)C(=O)O)C(=O)[O-].[Na+] [CILASTATIN SODIUM] | -2.84 | 5.18 | -1.08
C[C@]12C=CC(=O)C=C1CC[C@@H]1[C@@H]2[C@@H](O)C[C@@]2(C)[C@H]1CC[C@]2(O)C(=O)CO [PREDNISOLONE] | 15.03 | 1.1 | -7.92
C=CCc1ccc(O)c(-c2ccc(O)c(CC=C)c2)c1 [HONOKIOL] | 7.54 | 3.92 | 0.25
CCCCNc1cc(C(=O)O)cc(S(N)(=O)=O)c1Oc1ccccc1 [BUMETANIDE] | 11.75 | 3.22 | 1
C[C@H](CS)C(=O)N1CCC[C@H]1C(=O)O [CAPTOPRIL] | 9.36 | 2.59 | 1.67
COc1ccccc1OCC(O)CN1CCN(CC(=O)Nc2c(C)cccc2C)CC1.Cl.Cl (centres undefined) [RANOLAZINE HYDROCHLORIDE] | 1.09 | 1.45 | -5.35
CCN1CCC[C@H]1CNC(=O)c1c(O)c(Cl)cc(Cl)c1OC [RACLOPRIDE] | 6.89 | 2.44 | 1.03
COCCCC/C(=N\OCCN)c1ccc(C(F)(F)F)cc1.O=C(O)/C=C\C(=O)O [FLUVOXAMINE MALEATE] | 6.46 | 2.11 | -8.17
Cl.NC1CCN(c2cccc(Cl)n2)CC1 | 7.75 | 2.49 | 0.18
O=C(CCCN1CC=C(n2c(=O)[nH]c3ccccc32)CC1)c1ccc(F)cc1 [DROPERIDOL] | 9.88 | 4.22 | -8.67
CCOC(=O)C1=C(C)NC(C)=C(C(=O)OC)C1c1cccc([N+](=O)[O-])c1 (centres undefined) [NITRENDIPINE] | 3.96 | 3.79 | -6.79
CC(=O)SCC(Cc1ccccc1)C(=O)NCC(=O)OCc1ccccc1 (centres undefined) [RACECADOTRIL] | 3.98 | 5.86 | -6.78
